NOD2 RIPK2 PPI: blocks binding of human NOD2 to RIPK2. O43353. AID 624267. actives 0.38% (n = 360,000). CHO BLA complementation NOD2-RIPK2, CCF4 ratio. inhibition, % at 4.98 µM; in the data active = inhibition above about 21%;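 note: 0% = vehicle only and 100% = reference blocker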
ABHD5-PLIN5 inh: ABHD5-PLIN5 protein interaction inhibition. Q00G26+Q8WTS1. Split G. princeps luciferase complementation, luminescence, 4 h. inhibition, % at 4 µM. actives 0.78% (n = 360,000);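 active = inhibition above the mean inhibition across every tested compound plus 3 SD, cut at about 22% in these data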;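 note: 0% = DMSO only wells and the 100% control is not disclosed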
TLR4-MyD88 BLA: TLR4-MyD88 interaction inhibition in cells | O00206+Q99836 | HeLa CL3-4 TLR4/MyD88 BLA complementation, FRET ratio | inhibition, % at 8.4 µM | actives 0.18% (n = 200,000); in the data active = inhibition above about 25%;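 note: 0% = vehicle and 100% = reference inhibitor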
TLR9-MyD88 inh: TLR9-MyD88 interaction inhibition; Q9NR96+Q99836; CHO BLA complementation TLR9-MyD88, CCF4 FRET ratio; inhibition, % at 4.98 µM; actives 0.21% (n = 340,000); AID 504734;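 active = inhibition above the mean over all tested compounds plus 3 SD, cut at about 21% in these data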;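 note: 0% = DMSO only wells and 100% = clavulanate BLA inhibitor control wells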
TLR9-MyD88 cf: confirmation of human TLR9-MyD88 binding inhibitors; shares compounds with TLR9-MyD88 inh; CHO TLR9/MyD88 BLA complementation, CCF4 FRET ratio; inhibition, % at 4.98 µM; actives 51% (n = 680);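 active = mean inhibition across three repeats above about 21% taken from the earlier screen, limit read from the data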;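 note: blue over green emission ratio reports constitutive TLR9 MyD88 association via BLA complementation; 0% = DMSO vehicle wells and 100% = clavulanate BLA inhibitor wells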
BLA counter-1: non-selective beta-lactamase inhibitors in TLR9-MyD88 counter-screen. shares compounds with TLR9-MyD88 inh. CHO-BLA cells, CCF4 FRET ratio, BLA reporter. inhibition, % at 4.98 µM. actives 7% (n = 680);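 active = mean inhibition above a 50% cutoff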;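 note: counterscreen of TLR9-MyD88 hits on CMV-driven BLA in CHO-K1 cells; 0% = DMSO alone and 100% = clavulanate blocking BLA; higher means less blue over green ratio so more BLA blockade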
TLR9 CHO cytotox: CHO cell toxicity counter-screen for TLR9-MyD88 inhibitors. shares compounds with TLR9-MyD88 inh. TLR9-MyD88 CHO cells cytotoxicity, luminescence. inhibition, % at 4.98 µM. actives 39% (n = 680); in the data active = inhibition above about 11%
ABHD5-PLIN5 conf: confirmation of human ABHD5-PLIN5 interaction inhibitors; biochemical ABHD5-PLIN5 interaction, luminescence; AID 651612; shares compounds with ABHD5-PLIN5 inh; inhibition, % at 4 µM; actives 67% (n = 2,200); in the data active = inhibition above about 23%;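 note: 0% = DMSO vehicle wells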
HNF4 counter: active in HNF4 split-luciferase counter-screen for ABHD5-PLIN5 inhibitors; shares compounds with ABHD5-PLIN5 inh; actives 77% (n = 2,200); inhibition, % at 4 µM; HNF4 dimerization, luminescence, biochemical;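 active = mean inhibition across replicate wells exceeding the computed hit threshold, cut at about 13% in these data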;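 note: light from luciferase halves that rejoin when HNF4 fusion proteins dimerize; 0% = DMSO only wells and the 100% control is not given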
Target sequence (P41235 whole entry, looked up, the tested form may be a part): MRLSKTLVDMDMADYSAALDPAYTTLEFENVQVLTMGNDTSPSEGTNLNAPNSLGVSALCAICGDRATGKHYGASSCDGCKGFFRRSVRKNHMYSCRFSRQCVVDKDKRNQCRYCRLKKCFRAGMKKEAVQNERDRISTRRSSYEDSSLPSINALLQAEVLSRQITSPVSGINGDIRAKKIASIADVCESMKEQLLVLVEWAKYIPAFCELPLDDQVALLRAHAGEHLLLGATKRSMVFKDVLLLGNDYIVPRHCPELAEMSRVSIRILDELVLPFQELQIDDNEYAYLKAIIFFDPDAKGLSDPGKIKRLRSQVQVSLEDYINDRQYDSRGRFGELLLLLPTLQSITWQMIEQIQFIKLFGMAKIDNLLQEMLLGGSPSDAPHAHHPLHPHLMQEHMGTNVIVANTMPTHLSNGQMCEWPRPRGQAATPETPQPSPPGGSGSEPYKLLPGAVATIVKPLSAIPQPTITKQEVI
NOD2 RIPK2 conf: confirmation of human NOD2-RIPK2 interaction inhibitors; shares compounds with NOD2 RIPK2 PPI; CHO cells, NOD2-RIPK2 BLA complementation, CCF4 FRET; inhibition, % at 4.98 µM; actives 70% (n = 1,200);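 active = mean inhibition across replicates above a set limit taken from the earlier primary screen, cut at about 21% in these data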;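 note: 0% = DMSO-only wells and the high end = clavulanate BLA-blocked wells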
BLA counter-2: counter-screen for NOD2-RIPK2 interaction inhibitors: BLA reporter; shares compounds with NOD2 RIPK2 PPI; CHO BLA reporter, CCF4 FRET ratio, counterscreen; inhibition, % at 4.98 µM; actives 57% (n = 1,200); AID 624371;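 active = mean inhibition above the low-control mean inhibition plus three low-control SD, cut at about 11% in these data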;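 note: 0% = DMSO only wells and 100% = clavulanate high control wells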
* marks the source's active call; other numbers are inactive results; . = no result given; ! = a repeat was not active. Compounds with a hit are over-represented: about 1.2% of the library has one in this group of screens.

SMILES	NOD2 RIPK2 PPI	ABHD5-PLIN5 inh	TLR4-MyD88 BLA	TLR9-MyD88 inh	TLR9-MyD88 cf	BLA counter-1	TLR9 CHO cytotox	NOD2 RIPK2 conf	BLA counter-2	others
O=C(/C=C/c1cn(CC(O)CN2CCCCC2)c2ccccc12)c1cccs1 (stereo not drawn)	28*	12	22	25*	22*	20	5	51*	50*
COc1ccc(C(C(=O)NC(C)(C)C)n2c(=O)c(-c3ccccc3)nc3ccccc32)cc1 (stereo not drawn)	-3	-1	.	.	.	.	.	.	.
Nc1cccc2c1C(=O)N(Cc1cccc(Cl)c1)C2=O	35*	-3	20	21*	17	20	4	32*	45*
C=CCn1c(O)c(N=O)c2ccccc21	5	-3	.	-3	.	.	.	.	.
COc1ccc(OC)c2c1C(=O)C(Cl)=C(Cl)C2=O	86*	93*	.	46*	70*	24	97*	88*	34*	ABHD5-PLIN5 conf=104*;HNF4 counter=111*
COc1cc(/C=C/C(=O)c2c(O)ccc3c(C)cc(=O)oc23)ccc1O	-1	51*	8	2	.	.	.	.	.	ABHD5-PLIN5 conf=61*;HNF4 counter=64*
COC(=O)c1sc(NC(=O)c2cc(C)on2)nc1C	-12	4	.	-7	.	.	.	.	.
N#Cc1c([N+](=O)[O-])cc([N+](=O)[O-])cc1S(=O)(=O)Cc1ccccc1	86*	36*	.	46*	40*	23	98*	92*	34*	ABHD5-PLIN5 conf=64*;HNF4 counter=95*
CC(=O)Nc1ccc2c(c1)Cc1cc(N3C(=O)C=CC3=O)ccc1-2	33*	35*	.	33*	56*	17	99*	85*	30*	ABHD5-PLIN5 conf=45*;HNF4 counter=104*
O=C(Nc1ccccc1)c1nnsc1S(=O)c1ccc(Cl)cc1 (stereo not drawn)	33*	34*	23	23*	37*	7	97*	78*	25*	ABHD5-PLIN5 conf=90*;HNF4 counter=106*
CCCCC(=O)OCc1c(-c2ccccc2)ncc2ccccc12	-5	0	.	-2	.	.	.	.	.
C=C1CC(COc2ccc3c(C)c(Cl)c(=O)oc3c2)(c2ccccc2)OC1=O (stereo not drawn)	60*	62*	.	24*	23*	8	98*	74*	28*
CCOC(=O)c1c(C)nc2sc(C(=O)Nc3ccc(C(C)=O)cc3)c(N)c2c1-c1ccc(OC)cc1	25*	-6	23	22*	18	24	16*	49*	54*
CCCC(=O)OCCNc1cc(Sc2nccn2C)c2nonc2c1[N+](=O)[O-]	71*	28*	24	53*	71*	16	97*	92*	47*	ABHD5-PLIN5 conf=56*;HNF4 counter=109*
CC(=O)Nc1ccc2c(c1)C(=O)c1ccc(Cl)cc1-2	-11	-5	.	-2	.	.	.	.	.
O=C(OCc1ccccc1)c1ccc(NCc2cc(O)ccc2O)cc1	14	16	.	1	.	.	.	.	.
O=C(Nc1ccc(OC(F)(F)F)cc1)c1[nH]ncc1[N+](=O)[O-]	25*	-3	1	25*	2	8	9	20	6
COC(=O)c1nc(-c2ccccc2)nc(-c2ccccc2)c1C(=O)OC	-11	5	.	.	.	.	.	.	.
O=C(/C=N/O)Nc1ccc2sc3ccccc3c2c1	21*	1	.	34*	8	6	3	20	15*
COc1ccccc1[C@H]1C(c2ccc(F)cc2)=NN(c2ccccc2)[C@@H]1CO	11	-6	.	-13	.	.	.	.	.
CN(C)CCCN(C(=O)COc1ccccc1)c1nc2cc3c(cc2s1)OCCO3	-6	6	.	6	.	.	.	.	.
Cc1ccc(CN2CCN(C(=O)C3CCCO3)CC2)cc1 (stereo not drawn)	-9	-1	-1	-5	.	.	.	.	.
CCN(Cc1ccccc1)c1ccc(N=Nc2nn(C)c(C)c2[N+](=O)[O-])cc1	3	9	1	4	.	.	.	.	.
COc1ccc(NC(=O)Cn2ncc(Cl)c(Cl)c2=O)cc1S(=O)(=O)N1CCOCC1	-17	14	0	-4	.	.	.	.	.
Cc1ccc(NC(=O)c2nc(S(=O)(=O)Cc3ccccc3)ncc2Cl)cc1	92*	72*	.	45*	45*	34	99*	90*	41*	ABHD5-PLIN5 conf=94*;HNF4 counter=102*
SMILES	NOD2 RIPK2 PPI	ABHD5-PLIN5 inh	TLR4-MyD88 BLA	TLR9-MyD88 inh	TLR9-MyD88 cf	BLA counter-1	TLR9 CHO cytotox	NOD2 RIPK2 conf	BLA counter-2	others
C#CCOCCOCCOCCNc1nc(N2CCN(C(=O)CCCCCCCCCCNC(=O)Cn3cc(C[C@@H](C)O)nn3)CC2)nc(N2CCN(C(=O)CCCCCCCCCCNC(=O)Cn3cc(C[C@@H](C)O)nn3)CC2)n1	-1	15	.	-6	.	.	.	.	.
O=C(c1ccccc1)c1cc(Cl)ccc1N1C(=O)C=CC1=O	59*	38*	8	33*	38*	8	96*	89*	23*	ABHD5-PLIN5 conf=47*;HNF4 counter=98*
C1=C(c2ccccc2)Nc2ncnn2C1c1ccccc1 (stereo not drawn)	35*	8	.	25*	11	12	1	1	5
Cc1nnc(Sc2cc(NCCCO)c([N+](=O)[O-])c3nonc23)s1	41*	27*	15	36*	64*	4	99*	60*	18*	ABHD5-PLIN5 conf=49*;HNF4 counter=111*
COC(=O)COc1c(/C=C\c2nc(O)c([N+](=O)[O-])c(=O)[nH]2)cccc1OC	-6	18	.	-3	.	.	.	.	.
O=C(NC1CCCC1)c1cc2nc(-c3ccccc3)cc(-c3ccccc3)n2n1	-10	-5	.	-3	.	.	.	.	.
N#CC(C#N)=C1C=CC=CN1/C(=C\c1ccco1)C(=O)c1ccccc1	80*	54*	-5	23*	29*	9	98*	93*	17*	ABHD5-PLIN5 conf=102*;HNF4 counter=110*
O=C(O)CCc1ccc(-c2ccc(Cl)cc2)o1	5	43*	7	-15	.	.	.	.	.	ABHD5-PLIN5 conf=-2;HNF4 counter=10
COc1cc(C(=O)NCC2CCCCC2)ccc1OCc1c(C)noc1C	-2	-7	.	1	.	.	.	.	.
O=C(O)CCC(=O)N1CCN(S(=O)(=O)c2ccc3ccccc3c2)CC1	11	8	.	-2	.	.	.	.	.
COc1ccc(OCC(=O)Nc2ccc3c(c2)nc(CCN2CCC(C)CC2)n3C)cc1	0	9	.	-3	.	.	.	.	.
COc1ccccc1-c1sc2ccccc2c1C#Cc1ccc(N(C)C)cc1	16	-1	.	7	.	.	.	.	.

Compound activity: PubChem, The Scripps Research Institute Molecular Screening Center
